Tests used:
Assay in all cases: log2 ratio of Biotin-Ahx-Ub-VS probe labelling (fragment/DMSO); higher = less target engagement (more negative = stronger competition), active = hit call of the paper (q ≤ 0.05, log2 ratio ≤ -1)
Conditions in all cases: compound concentration: 200 uM; treatment time: 3 h
USP19 = target: T1, USP19 (UniProt O94966)
T1 sequence (whole entry): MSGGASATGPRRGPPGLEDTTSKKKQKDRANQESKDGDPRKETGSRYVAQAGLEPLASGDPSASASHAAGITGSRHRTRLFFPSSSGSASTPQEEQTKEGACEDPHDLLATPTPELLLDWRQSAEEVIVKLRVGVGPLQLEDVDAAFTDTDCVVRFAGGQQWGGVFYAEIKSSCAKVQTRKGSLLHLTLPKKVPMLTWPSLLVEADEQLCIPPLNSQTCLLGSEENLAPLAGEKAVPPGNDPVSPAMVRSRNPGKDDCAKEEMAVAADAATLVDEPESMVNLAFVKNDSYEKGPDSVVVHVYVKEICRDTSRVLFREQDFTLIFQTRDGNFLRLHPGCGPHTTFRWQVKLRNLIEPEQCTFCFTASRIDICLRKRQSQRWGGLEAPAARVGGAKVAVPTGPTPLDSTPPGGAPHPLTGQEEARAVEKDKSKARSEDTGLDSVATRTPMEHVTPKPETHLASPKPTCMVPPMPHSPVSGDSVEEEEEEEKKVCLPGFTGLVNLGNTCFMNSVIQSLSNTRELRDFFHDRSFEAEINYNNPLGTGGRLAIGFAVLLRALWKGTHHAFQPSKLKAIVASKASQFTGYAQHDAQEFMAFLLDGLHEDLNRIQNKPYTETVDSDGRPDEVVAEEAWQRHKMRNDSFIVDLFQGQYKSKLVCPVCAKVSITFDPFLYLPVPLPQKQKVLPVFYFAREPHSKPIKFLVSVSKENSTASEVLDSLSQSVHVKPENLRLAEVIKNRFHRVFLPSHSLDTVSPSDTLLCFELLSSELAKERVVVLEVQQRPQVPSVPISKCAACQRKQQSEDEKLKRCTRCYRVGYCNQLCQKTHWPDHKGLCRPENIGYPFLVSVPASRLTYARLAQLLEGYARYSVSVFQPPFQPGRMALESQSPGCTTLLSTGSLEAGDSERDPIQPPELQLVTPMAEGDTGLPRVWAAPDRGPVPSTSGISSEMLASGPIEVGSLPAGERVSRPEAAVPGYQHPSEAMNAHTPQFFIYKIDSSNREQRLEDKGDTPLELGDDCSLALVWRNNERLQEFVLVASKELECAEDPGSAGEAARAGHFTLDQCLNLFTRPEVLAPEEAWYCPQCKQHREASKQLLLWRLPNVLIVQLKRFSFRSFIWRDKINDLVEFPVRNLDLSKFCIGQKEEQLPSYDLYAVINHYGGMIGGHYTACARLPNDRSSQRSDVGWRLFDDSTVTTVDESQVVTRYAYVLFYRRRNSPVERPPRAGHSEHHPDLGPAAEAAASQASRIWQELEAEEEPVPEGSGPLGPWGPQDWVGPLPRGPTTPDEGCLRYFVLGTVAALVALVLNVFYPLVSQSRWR
Procedure, shortened: (§1)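 Average log2 ratios of fragment over vehicle were obtained by unpaired t-test from global-median-normalised Spectronaut label-free quantities. Proteins with ≥2 unique peptides were included. HEK293T lysate (495 µg per sample) was treated in triplicate with fragment at 200 µM or vehicle for 3 h, then with Biotin-Ahx-Ub-VS at 0.5 µM final for 1 h, and labelled DUBs were NeutrAvidin-enriched and run by diaPASEF LC-MS/MS.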

USP22 = target: T2, USP22 (UniProt Q9UPT9)
T2 sequence (whole entry): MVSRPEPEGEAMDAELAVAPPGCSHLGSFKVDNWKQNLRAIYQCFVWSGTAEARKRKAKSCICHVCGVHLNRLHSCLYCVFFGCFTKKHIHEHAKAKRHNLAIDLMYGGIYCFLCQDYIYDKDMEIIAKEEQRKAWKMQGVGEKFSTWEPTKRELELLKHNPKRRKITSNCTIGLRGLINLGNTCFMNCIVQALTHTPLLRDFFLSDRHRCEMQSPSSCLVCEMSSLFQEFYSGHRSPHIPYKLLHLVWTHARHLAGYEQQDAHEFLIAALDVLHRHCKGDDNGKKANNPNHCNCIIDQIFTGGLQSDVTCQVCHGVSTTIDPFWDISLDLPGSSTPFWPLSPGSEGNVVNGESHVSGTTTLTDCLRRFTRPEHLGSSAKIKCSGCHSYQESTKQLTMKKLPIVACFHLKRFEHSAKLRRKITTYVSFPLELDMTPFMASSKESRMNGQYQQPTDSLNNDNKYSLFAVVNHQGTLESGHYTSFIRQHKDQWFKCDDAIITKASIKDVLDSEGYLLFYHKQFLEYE
Procedure, shortened: as §1

USP24 = USP24 (UniProt Q9UPU5)
Sequence of USP24 (Q9UPU5 whole entry): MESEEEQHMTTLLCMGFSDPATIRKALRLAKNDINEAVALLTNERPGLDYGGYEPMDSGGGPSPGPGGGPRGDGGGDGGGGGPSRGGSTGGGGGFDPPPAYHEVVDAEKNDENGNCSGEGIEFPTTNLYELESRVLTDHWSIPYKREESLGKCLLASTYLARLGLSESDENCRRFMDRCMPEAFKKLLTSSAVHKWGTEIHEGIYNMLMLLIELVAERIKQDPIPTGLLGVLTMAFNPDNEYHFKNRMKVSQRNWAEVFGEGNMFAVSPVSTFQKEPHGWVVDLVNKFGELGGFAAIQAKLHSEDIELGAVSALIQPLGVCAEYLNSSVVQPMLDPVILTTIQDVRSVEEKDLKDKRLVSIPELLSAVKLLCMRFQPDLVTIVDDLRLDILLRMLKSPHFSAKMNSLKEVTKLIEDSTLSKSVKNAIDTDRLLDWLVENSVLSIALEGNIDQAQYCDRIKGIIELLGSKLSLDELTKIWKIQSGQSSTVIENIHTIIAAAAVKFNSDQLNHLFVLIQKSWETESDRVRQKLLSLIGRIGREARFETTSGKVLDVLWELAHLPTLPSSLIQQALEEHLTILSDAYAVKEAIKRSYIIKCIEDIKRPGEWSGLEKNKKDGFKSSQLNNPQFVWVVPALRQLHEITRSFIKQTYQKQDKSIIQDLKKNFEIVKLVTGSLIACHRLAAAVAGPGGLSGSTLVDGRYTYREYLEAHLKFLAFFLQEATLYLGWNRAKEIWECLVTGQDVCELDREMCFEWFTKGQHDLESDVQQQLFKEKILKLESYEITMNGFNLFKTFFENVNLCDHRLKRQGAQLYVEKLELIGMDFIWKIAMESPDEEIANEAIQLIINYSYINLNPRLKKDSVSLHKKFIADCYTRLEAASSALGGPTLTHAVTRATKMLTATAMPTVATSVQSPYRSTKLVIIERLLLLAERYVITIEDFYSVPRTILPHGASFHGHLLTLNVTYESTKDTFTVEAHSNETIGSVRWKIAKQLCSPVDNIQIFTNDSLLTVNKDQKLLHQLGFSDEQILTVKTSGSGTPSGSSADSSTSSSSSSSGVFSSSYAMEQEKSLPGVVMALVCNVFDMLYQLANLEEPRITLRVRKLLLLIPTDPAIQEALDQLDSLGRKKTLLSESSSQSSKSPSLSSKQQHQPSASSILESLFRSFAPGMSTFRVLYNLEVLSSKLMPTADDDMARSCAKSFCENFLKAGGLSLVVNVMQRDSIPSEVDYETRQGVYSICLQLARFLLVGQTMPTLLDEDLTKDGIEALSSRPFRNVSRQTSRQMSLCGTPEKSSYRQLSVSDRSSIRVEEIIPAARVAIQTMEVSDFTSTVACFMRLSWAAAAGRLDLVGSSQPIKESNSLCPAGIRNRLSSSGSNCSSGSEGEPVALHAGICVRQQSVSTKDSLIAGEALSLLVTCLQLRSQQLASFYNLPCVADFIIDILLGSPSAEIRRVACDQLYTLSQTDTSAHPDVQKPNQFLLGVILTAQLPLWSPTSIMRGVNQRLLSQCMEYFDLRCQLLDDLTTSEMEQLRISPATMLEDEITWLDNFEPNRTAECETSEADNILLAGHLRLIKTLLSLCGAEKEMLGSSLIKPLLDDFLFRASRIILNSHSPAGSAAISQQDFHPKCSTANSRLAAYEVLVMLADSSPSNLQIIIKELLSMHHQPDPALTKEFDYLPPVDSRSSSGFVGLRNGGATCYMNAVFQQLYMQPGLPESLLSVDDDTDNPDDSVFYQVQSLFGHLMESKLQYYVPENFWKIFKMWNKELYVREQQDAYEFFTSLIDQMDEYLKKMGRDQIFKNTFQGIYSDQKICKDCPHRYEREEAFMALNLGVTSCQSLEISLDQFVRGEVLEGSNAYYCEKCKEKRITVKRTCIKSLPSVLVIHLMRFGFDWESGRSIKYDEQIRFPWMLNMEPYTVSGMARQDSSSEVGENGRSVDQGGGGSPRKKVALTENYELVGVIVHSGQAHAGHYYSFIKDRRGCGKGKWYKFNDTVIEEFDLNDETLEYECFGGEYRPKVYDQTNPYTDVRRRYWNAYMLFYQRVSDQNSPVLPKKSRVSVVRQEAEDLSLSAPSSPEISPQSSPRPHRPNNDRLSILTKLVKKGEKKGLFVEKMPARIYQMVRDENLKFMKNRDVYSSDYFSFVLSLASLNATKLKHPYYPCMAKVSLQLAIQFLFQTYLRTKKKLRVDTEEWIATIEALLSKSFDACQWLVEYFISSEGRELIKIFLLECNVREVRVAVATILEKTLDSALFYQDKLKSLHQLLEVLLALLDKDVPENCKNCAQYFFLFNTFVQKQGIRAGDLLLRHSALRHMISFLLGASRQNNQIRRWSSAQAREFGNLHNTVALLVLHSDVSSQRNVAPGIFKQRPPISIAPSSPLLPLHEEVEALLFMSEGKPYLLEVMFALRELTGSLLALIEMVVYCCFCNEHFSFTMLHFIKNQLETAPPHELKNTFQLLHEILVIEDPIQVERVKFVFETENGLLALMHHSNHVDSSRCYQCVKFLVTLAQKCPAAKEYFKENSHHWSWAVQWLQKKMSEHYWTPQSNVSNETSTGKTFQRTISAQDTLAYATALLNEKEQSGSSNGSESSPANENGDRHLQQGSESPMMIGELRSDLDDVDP
Procedure, shortened: as §1

USP25 = target: T3, USP25 (UniProt Q9UHP3)
T3 sequence (whole entry): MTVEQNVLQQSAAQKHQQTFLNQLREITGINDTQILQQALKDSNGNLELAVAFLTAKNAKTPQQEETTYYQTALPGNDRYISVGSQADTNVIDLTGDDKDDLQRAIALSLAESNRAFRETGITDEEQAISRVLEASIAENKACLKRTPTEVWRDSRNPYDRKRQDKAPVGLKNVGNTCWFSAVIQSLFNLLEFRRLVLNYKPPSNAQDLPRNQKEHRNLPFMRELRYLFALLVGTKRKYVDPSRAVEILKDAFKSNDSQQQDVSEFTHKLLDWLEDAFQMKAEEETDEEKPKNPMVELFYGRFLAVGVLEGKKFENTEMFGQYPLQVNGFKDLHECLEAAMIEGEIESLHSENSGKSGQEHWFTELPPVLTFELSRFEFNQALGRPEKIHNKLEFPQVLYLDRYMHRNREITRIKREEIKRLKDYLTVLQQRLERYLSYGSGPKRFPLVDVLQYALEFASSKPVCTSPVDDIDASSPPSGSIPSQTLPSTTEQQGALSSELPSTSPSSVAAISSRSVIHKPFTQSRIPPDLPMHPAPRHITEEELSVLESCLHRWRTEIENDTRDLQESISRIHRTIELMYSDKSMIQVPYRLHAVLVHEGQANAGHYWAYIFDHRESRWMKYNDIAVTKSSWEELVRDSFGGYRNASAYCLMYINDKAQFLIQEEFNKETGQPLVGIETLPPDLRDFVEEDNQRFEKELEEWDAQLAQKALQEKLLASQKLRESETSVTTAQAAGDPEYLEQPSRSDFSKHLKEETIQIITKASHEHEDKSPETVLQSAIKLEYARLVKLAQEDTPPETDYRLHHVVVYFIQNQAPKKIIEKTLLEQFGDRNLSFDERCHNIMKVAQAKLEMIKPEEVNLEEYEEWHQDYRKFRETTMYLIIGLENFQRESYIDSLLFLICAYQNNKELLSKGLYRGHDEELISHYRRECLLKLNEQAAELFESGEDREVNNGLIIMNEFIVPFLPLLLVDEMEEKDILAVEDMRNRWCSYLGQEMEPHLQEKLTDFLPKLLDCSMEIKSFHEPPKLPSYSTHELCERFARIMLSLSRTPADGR
Procedure, shortened: as §1

USP28 = target: T4, USP28 (UniProt Q96RU2)
T4 sequence (whole entry): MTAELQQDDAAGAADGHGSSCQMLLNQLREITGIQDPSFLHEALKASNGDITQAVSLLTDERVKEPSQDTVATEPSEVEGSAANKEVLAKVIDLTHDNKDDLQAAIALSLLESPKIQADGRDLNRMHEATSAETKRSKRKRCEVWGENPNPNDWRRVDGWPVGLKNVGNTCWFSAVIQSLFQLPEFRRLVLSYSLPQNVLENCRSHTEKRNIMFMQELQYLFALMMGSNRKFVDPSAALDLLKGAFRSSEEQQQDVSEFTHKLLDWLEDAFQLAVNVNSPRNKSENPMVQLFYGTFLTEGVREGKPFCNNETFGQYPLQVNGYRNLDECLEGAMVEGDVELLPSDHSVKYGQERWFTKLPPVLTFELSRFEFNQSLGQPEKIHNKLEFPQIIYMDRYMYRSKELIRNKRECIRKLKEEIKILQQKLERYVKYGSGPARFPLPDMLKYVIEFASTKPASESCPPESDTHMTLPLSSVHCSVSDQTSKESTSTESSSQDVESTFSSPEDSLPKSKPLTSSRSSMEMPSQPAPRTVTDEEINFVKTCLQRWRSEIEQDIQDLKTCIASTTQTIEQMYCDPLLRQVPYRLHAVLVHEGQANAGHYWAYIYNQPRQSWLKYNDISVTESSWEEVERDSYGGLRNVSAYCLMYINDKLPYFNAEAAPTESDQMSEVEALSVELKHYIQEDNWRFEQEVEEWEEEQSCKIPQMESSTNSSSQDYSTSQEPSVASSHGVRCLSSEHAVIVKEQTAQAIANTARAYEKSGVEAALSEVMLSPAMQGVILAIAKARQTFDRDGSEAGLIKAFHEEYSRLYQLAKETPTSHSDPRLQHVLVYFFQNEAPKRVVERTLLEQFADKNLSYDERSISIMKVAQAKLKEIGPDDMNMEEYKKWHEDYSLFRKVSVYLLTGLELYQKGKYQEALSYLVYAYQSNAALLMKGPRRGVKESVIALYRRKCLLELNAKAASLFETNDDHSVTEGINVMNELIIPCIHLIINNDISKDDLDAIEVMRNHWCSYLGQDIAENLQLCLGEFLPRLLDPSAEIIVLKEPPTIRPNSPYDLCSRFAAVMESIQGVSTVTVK
Procedure, shortened: as §1

Measured: log2 ratio of Biotin-Ahx-Ub-VS probe labelling

O=C(CCl)N[C@H]1CCS(=O)(=O)c2ccccc21
inactive: USP19 -0.274 | USP22 -0.119 | USP24 -0.386 | USP25 -0.264 | USP28 -0.582

From the supplement of paper PMC11732987, “Enantioselective OTUD7B fragment discovery through chemoproteomics screening and high-throughput optimisation” (Communications Chemistry, 2025)
